Screens deposited in PubChem BioAssay by National Center for Advancing Translational Sciences (NCATS).
Many of the other results were omitted from the sample, so hits are more common in it than they were.
Methyltransferases = Primary Screen for Target Class Profiling of Small Molecule Inhibitors of Methyltransferases | purified enzyme, MTase-Glo SAH luminescence; active compounds read low | calls only at 40 µM | 3.9% of 25,000 active; call rule not given here
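Each enzyme was assayed with SAM and its substrate. SAH formation detected by MTase-Glo luminescence; single-point 40 uM screen[…].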
Of the large screens only hits and unclear results are named; the others gave an inactive call; ! = not active in a repeat.

CN(C)S(=O)(=O)N1CCc2c(nc3cc(-c4ccccc4)[nH]n3c2=O)C1	none
CCc1ccccc1N1C(=O)c2c(C(=O)OC)ncn2CC1(C)C(=O)NC1CCCCCC1 (stereo not drawn)	none
Cc1nc(Nc2ncc(C(=O)Nc3c(C)cccc3Cl)s2)cc(N2CCN(CCO)CC2)n1	Methyltransferases active
CC(C)CCn1c(=O)c2ccccc2n2c(=O)n(CC(=O)Nc3cccc(F)c3)nc12	none
C/C=C/c1cc(OC)c2c(c1)[C@@H](C)[C@@H](c1ccc(O)c(OC)c1)O2	Methyltransferases active
COC(=O)c1cc2n(n1)CC(C)(C(=O)NC1CCCCC1)N(c1ccc(F)cc1C)C2=O (stereo not drawn)	none
O=C(NCc1ccccn1)C1CCN(c2cc(C3CC(O)C3)ncn2)CC1 (stereo not drawn)	none
Cn1nccc1CN1CC2(C1)C(=O)Nc1ccccc12	none
CNC(=O)c1ccc2c(C(=Nc3cccc(CN(C)C)c3)c3ccccc3)c(O)[nH]c2c1	Methyltransferases active
N.N.O=C(O)C1(C(=O)O)CCC1.[Pt+2]	Methyltransferases active
CC1(C(=O)NCc2ccccc2)Cn2c(cc3occc32)C(=O)N1Cc1ccc(Cl)cc1 (stereo not drawn)	none
COc1cc(C2Oc3c(OC)cc(/C=C/C(=O)OC4CC(O)(C(=O)O)CC(O)C4O)cc3C2CO)ccc1O (stereo not drawn)	Methyltransferases active
COCCNC(=O)c1cc(N2CCOCC2)cc2c1OCCN2C	none
Fc1cccc(Nc2ncc(-c3cncnc3)c3c2OCC3)c1	none
CN1C(=O)c2cc(C(=O)NCc3ccccn3)nn2CC1(C)C(=O)NCc1ccc(F)cc1 (stereo not drawn)	none
O=C(O)c1cccnc1Nc1cccc(C(F)(F)F)c1	none
CCCCNC(=O)Cn1ccc2cc(S(=O)(=O)N3CCCC3)ccc21	none
O=C(O)CC1(O)C(=O)Nc2ccccc21 (stereo not drawn)	Methyltransferases active
C=C(C)C(=O)O[C@H]1[C@H]2C(=C)C(=O)O[C@@H]2/C=C(\CO)CC/C=C(/C=O)[C@@H]1O	none
CCCCNc1nc2c(-c3cccc(F)c3)nnn2c2ccccc12	none
Cc1[nH]c2ccccc2c1CCNCc1ccc(/C=C/C(=O)NO)cc1	Methyltransferases active
Cn1c(=O)n(C)c2cc(S(=O)(=O)N3CCN(c4ccc(F)cc4)CC3)ccc21	none
Clc1ccc(C2(c3ccc(-c4cn[nH]c4)cc3)CCNCC2)cc1	Methyltransferases active
CCCN1C(=O)c2cc(C(=O)N3CCN(Cc4ccccc4)CC3)nn2CC1(C)C(=O)NC1CCCC1 (stereo not drawn)	none
COc1ccc(C(=O)N2CCN(c3cc(-c4cccs4)[nH]n3)CC2)cc1OC	none
COc1cccc([S+](=O)([O-])N2CC(N3CCc4ccccc43)C2)c1	none
CCc1ccc(NS(=O)(=O)c2ccc3[nH]c4c(c3c2)CCCC4)cc1	none
Cn1cc(CN2CCN(c3ccc(C#N)cn3)CC2)c(-c2ccccc2)n1	none
CCOc1ccccc1CNC(=O)c1cc2n(n1)CC(C)(C(=O)NC1CCCCCC1)N(C)C2=O (stereo not drawn)	none
Cn1c(=O)c2ccc(C(=O)NC3CCCC3)cc2n2c(SCc3cccc(Cl)c3)nnc12	none
CC1CCN(S(=O)(=O)c2ccc3c(ccn3CC(=O)NCCc3ccccc3Cl)c2)CC1	none
Cc1cccc(Cn2nc(C3CCCNC3)n(-c3ccccc3)c2=O)c1 (stereo not drawn)	none
O=C(CCc1nnc2n(Cc3ccc(F)cc3)c(=O)c3ccccc3n12)NCCc1ccccc1	none
CN1CCN(C(=O)c2ccc(Nc3nccc(-c4cccs4)n3)cc2Cl)CC1	Methyltransferases active
C=C1C(=O)OC2/C=C(\COC(C)=O)CC/C=C(\C=O)CC(OC(=O)CC(C)C)C12 (stereo not drawn)	none
CCOC(=O)c1ccc2c(c1)[C@@H]1C=CC[C@@H]1[C@H](c1ccccc1Br)N2	none
CCNc1ncnc2sc3c(c12)CCN(C(=O)COC)C3	none
COc1cc(Nc2c(C#N)cnc3cc(OCCCN4CCN(C)CC4)c(OC)cc23)c(Cl)cc1Cl	Methyltransferases active
O=C(Cn1c(=O)oc2cc(S(=O)(=O)N3CCCC3)ccc21)Nc1ccc(Cl)cc1F	none
COc1ccc(CC(=O)N2CCCC2C(=O)N2CCC(c3nc4ccncc4[nH]3)C2)cc1 (stereo not drawn)	none
CC(C)CCNC(=O)C1(C)Cn2c(cc3ccccc32)C(=O)N1Cc1ccc2c(c1)OCO2 (stereo not drawn)	none
COc1ccccc1Oc1ncccc1CNCc1c(F)cccc1Cl	none
CCCn1c(=O)c2ccccc2n2c(SCC(=O)Nc3ccccc3C)nnc12	none
CC1(C(=O)NC2CCCCC2)Cn2nc(-c3cccs3)cc2C(=O)N1Cc1ccccc1 (stereo not drawn)	none
C=C(C)C(=O)OC1C(OC(C)=O)/C(C=O)=C\CC/C(CO)=C/C2OC(=O)C(=C)C21 (stereo not drawn)	none
CC(=O)N1CCN(C(=O)c2ccc3oc(-c4ccccn4)nc3c2)CC1	none
CCOC(=O)c1cc2n(n1)CC(C)(C(=O)NC1CCC(C)CC1)N(Cc1cccc(F)c1)C2=O (stereo not drawn)	none
Cc1nn(-c2ccccc2)c(C)c1/C=N/N1CCN(Cc2ccccc2)CC1	none
COc1cc([C@@H]2Oc3c(OC)cc(CCCO)cc3[C@@H]2CO[C@@H]2O[C@H](CO)[C@@H](O)[C@H](O)[C@H]2O)ccc1O	none
CC1CCCCN1CCNC(=O)CCc1nnc2n(Cc3ccc(F)cc3)c(=O)c3ccccc3n12 (stereo not drawn)	Methyltransferases active
CCOc1cccc(NC(=O)c2ccc(N3CCCC3)c(C(F)(F)F)c2)c1	none
COc1ccc(-c2nn3c(SCC(=O)Nc4cc(Cl)ccc4OC)nnc3[nH]c2=O)cc1	none
CCC(C)NC(=O)c1ccc2c(=O)n(C)c3nnc(SCc4ccc(Cl)cc4)n3c2c1 (stereo not drawn)	none
CCOc1ccc(-c2ccnc(NC[C@@H]3CCCO3)n2)cc1C(=O)O	none
CNC(=O)CCn1ccc2cc(S(=O)(=O)N3CCC(C)CC3)ccc21	none
CCN(CC)CCN1C(=O)c2ccc(-c3ccco3)n2CC1(C)C(=O)NC1CCCCC1 (stereo not drawn)	none
CCCCNC(=O)c1ccc2c(=O)nc3c(-c4ccccc4F)n[nH]n3c2c1	none
COc1ccc2cc3n(c2c1)CC(C)(C(=O)NC1CCCCC1)N(c1ccccc1OC)C3=O (stereo not drawn)	none
CC(C)CCn1c(=O)c2ccccc2n2c(SCC(=O)Nc3ccc(C(C)C)cc3)nnc12	none
Cn1nc(C2CCCNC2)c2c(C(=O)NC3CC3)cc(C3CC3)nc21 (stereo not drawn)	none
CC1(C(=O)NCc2ccc(F)cc2)Cn2cnc(C(=O)Nc3ccc(F)cc3Cl)c2C(=O)N1C1CC1 (stereo not drawn)	none
CSc1ccc(CNC(=O)Cn2ccc3cc(S(=O)(=O)N4CCC(C)CC4)ccc32)cc1	none
CC(C)n1c(=O)c2ccc(C(=O)NC3CCCCC3)cc2n2c(=O)n(CC(=O)c3ccccc3)nc12	none
CC(C)NC(=O)c1ccc2c(=O)n(C(C)C)c3nn(Cc4ccccc4F)c(=O)n3c2c1	none
CCCN1C(=O)c2cc(C(=O)NCc3ccc(OCC)cc3)nn2CC1(C)C(=O)NC1CCCC1 (stereo not drawn)	none
